CYP2C9 act = increases human cytochrome P450 2C9 activity; actives 1.4% (n = 96,000); P11712; activation factor at 5 µM; recombinant CYP2C9, luciferin-H conversion, luminescence; stronger effect = higher value; factor 1 = untreated enzyme, 0 = blocked;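 active means activation factor of 2 or more for CYP2C9 at a 5 µM dose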;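 further: 0 = sulfaphenazole-blocked wells and 1 = vehicle-only wells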
Target sequence (P11712 whole entry, looked up): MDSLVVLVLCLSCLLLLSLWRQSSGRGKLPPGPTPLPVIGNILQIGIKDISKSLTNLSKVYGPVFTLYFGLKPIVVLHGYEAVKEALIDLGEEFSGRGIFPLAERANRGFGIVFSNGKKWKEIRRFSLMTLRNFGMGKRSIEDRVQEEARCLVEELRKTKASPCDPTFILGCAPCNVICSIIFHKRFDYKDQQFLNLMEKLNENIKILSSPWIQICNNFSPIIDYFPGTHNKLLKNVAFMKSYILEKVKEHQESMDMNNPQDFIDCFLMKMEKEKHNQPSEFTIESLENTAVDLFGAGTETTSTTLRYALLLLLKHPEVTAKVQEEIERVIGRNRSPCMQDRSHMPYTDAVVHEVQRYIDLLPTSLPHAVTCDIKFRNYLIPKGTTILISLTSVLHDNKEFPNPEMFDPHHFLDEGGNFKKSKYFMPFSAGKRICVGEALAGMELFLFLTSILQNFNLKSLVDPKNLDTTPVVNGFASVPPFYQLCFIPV
CYP2C19 inhib = blocks human cytochrome P450 2C19; actives 21% (n = 96,000); P33261; CYP2C19 Supersomes, luciferin-H EGE luminescence, 30 min; inhibition, % at 5 µM;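 active means CYP2C19 inhibition above a set limit at 5 µM in the primary screen, cut at about 50% in these data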;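 further: plate controls were negative control wells for no effect and 2.5 mM tranylcypromine positive control for full effect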
Cav3 T inh = inhibitors of human Cav3.2 T-type calcium channel; O95180; Cav3.2-expressing cells, Fluo-4 calcium fluorescence FDSS; stronger effect = lower value; B-score at 10 µM; actives 4% (n = 100,000); AID 449739;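 active means single-dose well whose peak fluorescence ratio is a statistical outlier from its plate by either plate-standardised score or position-corrected B-score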
CYP2C19 act = cytochrome P450 2C19 (human) activation; activation factor at 5 µM; AID 1025; recombinant CYP2C19, luciferin-H EGE luminescence; stronger effect = higher value; 0 = fully inhibited enzyme, 1 = untreated enzyme; 96,000 tested, under 10 active;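 active means activation factor of at least 2 at 5 µM in the primary screen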;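 further: 0 = wells with 2.5 mM tranylcypromine and 1 = vehicle-only wells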
CYP2C9 inh = blocks human cytochrome P450 2C9. CYP2C9 Supersomes, luciferin-H conversion, luminescence. inhibition, % at 5 µM. actives 20% (n = 96,000);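 active means blocking of liver enzyme CYP2C9 beyond about 50% at 5 µM, limit read from the data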
Numbers without * were called inactive; . = not tested or not shown. This is a sample that favours compounds with a hit; in the whole collection about 27% have one here.

SMILES	CYP2C9 act	CYP2C19 inhib	Cav3 T inh	CYP2C19 act	CYP2C9 inh
O=C(CCCSc1nc(-c2ccco2)cc(C(F)(F)F)n1)NCc1cccs1	0.2	26	.	0.7	80*
CCc1ccc(C(=O)NCc2cccs2)s1	0.5	80*	-0.57	0.2	45
COc1ccc(N(CC(=O)Nc2ccc(C)c(C)c2)S(=O)(=O)c2c(C)n[nH]c2C)cc1	0.3	82*	.	0.2	72*
Cc1c(CN(C)C)c2c(n1Cc1ccccc1)C(=O)c1ccc(Br)cc1-2	0.4	79*	0.7	0.2	63*
CCc1ccc(CNc2ccc3c(c2)ncn3C)cc1	0.8	70*	1	0.3	21
CC(C)(C)NC(=O)CSc1nnnn1C(C)(C)C	0.9	21	0.91	0.8	8
O=C(O)c1cc2cccc(S(=O)(=O)N3CCOCC3)c2cc1O	1	0	0.41	1	2
O=C(Cc1cccs1)N1CCCC(c2nc3c(nnn3Cc3cccc(Cl)c3)c(=O)[nH]2)C1 (centres undefined)	0	66*	-1	0.3	96*
Cc1occc1-c1nnc(SCC(=O)Nc2nccs2)n1CCc1ccccc1	0.7	40	-3	0.6	26
CC1(C)CC(=O)C2=C(C1)Nc1ccccc1NC2c1ccc2c(c1)OCO2 (centres undefined)	1	7	-0.039	0.9	0
CCOC(=O)n1c(=O)oc2ccc(Cl)cc21	.	.	-0.71	.	.
CCOc1ccc(NC(=O)Cn2c(=O)oc3ccccc32)cc1	1.1	26	-0.058	0.7	-6
CSc1ccccc1C(=O)Nc1cccc(C(C)O)c1 (centres undefined)	1.1	0	-2.8	1	-12
c1cc(-c2nc3cc(Cc4ccc5oc(-c6ccncc6)nc5c4)ccc3o2)ccn1	0.5	11	.	0.9	51*
COc1ccc(OC)c(C(=O)CSc2nc3cccnc3n2C)c1	0.2	98*	-0.37	0	77*
CSc1nc2n(n1)C(c1ccccn1)C1=C(CC(C)(C)CC1=O)N2 (centres undefined)	1.1	-1	-0.006	1	-6
O=S(=O)(Nc1cccnc1)c1ccc2c(c1)OCCO2	0.9	58*	0.008	0.4	14
COc1ccc(/C=C/C(=O)c2ccc(NC(=O)c3cccs3)cc2)cc1OC	0.3	34	-0.13	0.7	72*
c1cc(C(c2nnnn2C2CCCCC2)N2CCN3CCCC3C2)ccn1 (centres undefined)	.	.	0.39	.	.
CC(C)COc1ccc(C(=O)Nc2scc(-c3ccc(Cl)cc3Cl)c2C(N)=O)cc1	0.3	30	.	0.7	67*
CCOC(=O)c1cnn(-c2ccc(Cl)cc2)c1C1CCN(C(=O)OC(C)(C)C)CC1	0.2	89*	.	0.1	85*
Cc1cccc(OCCC(=O)OCC(=O)N2CCc3ccccc32)c1	1.5	53*	-0.44	0.5	-45
COc1cc(C(C)=O)ccc1OC(=O)C(C)N1C(=O)c2ccccc2C1=O (centres undefined)	0.5	37	-0.61	0.6	54*
Cc1cccc2cc(COC(=O)C(C)C)c(=O)[nH]c12	1.1	12	-0.33	0.9	-5
Cc1ccc2oc3c(c(=O)c2c1)C(c1cccc(O)c1)N(c1ccccn1)C3=O (centres undefined)	1.1	20	-0.11	0.8	-11
SMILES	CYP2C9 act	CYP2C19 inhib	Cav3 T inh	CYP2C19 act	CYP2C9 inh
COc1ccc(OC)c(S(=O)(=O)N2C(C)CCCC2C)c1 (centres undefined)	0.1	93*	0.54	0.1	85*
C/C(=N\NS(=O)(=O)c1ccc(Cl)cc1)c1ccc(O)cc1	0.2	83*	-0.96	0.2	78*
COCCNC(=O)CSc1nc2ccc(N3CCOCC3)cc2c(=O)n1Cc1ccc(OC)cc1	0.2	49	1.3	0.5	84*
COc1ccc(S(=O)(=O)N2CCC(C(=O)NCc3ccccn3)CC2)cc1OC	1.2	0	0.22	1	-17
COc1ccc(NC(=O)CC2C(=O)N(c3cccc(C)c3)C(=O)N2C2CCCCC2)cc1 (centres undefined)	0.5	56*	-0.47	0.4	47
O=C(O)CCCCCNC(=O)CCn1cnc2ccccc2c1=O	1	3	0.61	1	5
CC1CCCN(C(=O)c2cc(F)c(F)cc2Cl)C1 (centres undefined)	1.1	2	0.022	1	-12
O=C(NCCN1CCC(Cc2ccccc2)CC1)C1CCCN(S(=O)(=O)c2cnc[nH]2)C1 (centres undefined)	0.9	-6	.	1.1	8
CCCOc1ccccc1NC(=O)c1ccc(N)cc1	2.7*	39	-1.3	0.6	-168
Cc1cn(S(=O)(=O)c2ccc(Br)cc2)cn1	0.9	24	0.89	0.8	11
OC(COCC1CC=CCC1)Cn1cnc2ccccc21 (centres undefined)	0.6	72*	0.3	0.3	39
Cc1ccc(F)c(C2C3C=CCC(c4cccc(-c5ccc(N(C)C)cc5)c4)C3C(=O)N2Cc2ccccc2)c1 (centres undefined)	.	.	0.84	.	.
Cc1ccc(-c2csc(NC(=O)CSc3nc(C)cc(=O)[nH]3)n2)cc1	0.2	27	0.47	0.7	82*
COCCn1c(-c2ccc(OC)cc2)cnc1SCC(=O)Nc1cccc2ccccc12	0.3	67*	-8.1*	0.3	72*
Cc1noc(C)c1CSc1nnc2scc(-c3ccc(Cl)cc3)n12	1.1	8	0.36	0.9	-11
Cc1ccc2c(c1)N(C(=O)CSc1nncn1C)C(C)(C)c1ssc(=S)c1-2	0.5	67*	0.16	0.3	48
Cc1ccc(CCN2CC(C(=O)NCCCN3CCN(C)CC3)CC2=O)cc1 (centres undefined)	0.9	1	-0.43	1	7
COC(=O)c1ccc(NC2CC(=O)N(c3ccccc3C)C2=O)cc1 (centres undefined)	0.8	60*	-0.17	0.4	20
CC1(C)NC(=O)N(CCSc2ccc(Cl)cc2)C1=O	0.5	93*	0.63	0.1	50*
CCNC(=S)NNC(=O)c1cc(-c2ccccc2C)nc2ccccc12	0.4	0	0.025	1	60*
Cc1ccc2oc(=O)c3cnn(CC(=O)Nc4cc(-c5cccc(F)c5)no4)c3c2c1	.	.	0.16	.	.
O=C(CN1CCN(c2ccc(F)cc2)CC1)N1CCC(Cc2ccccc2)CC1	0.3	54*	-0.53	0.5	69*
Cc1sc2nc(SCC(=O)NCc3ccco3)n(C)c(=O)c2c1C	0.7	28	1.5	0.7	34
Cn1c(=O)oc2cc(S(=O)(=O)NCCC(=O)NCCc3ccc(Cl)cc3)ccc21	0.8	50	-1.2	0.5	22
COc1ccc(NS(=O)(=O)c2ccc3oc4ccccc4c3c2)cn1	0	96*	-4.1	0	99*
COC(=O)c1ccc2c(c1)nc(C)n2CCO	1.1	-9	-0.21	1.1	-11
